Drawing on PubChem BioAssay (EPA / NIEHS), this text covers AC50 and outcome for 40 molecules.

The structures appear in SMILES notation. The source made the active and inactive calls. The calls were made as follows: active = hit-call score of the fitted dose curve at least 0.9, where 1 is the maximum; inactive = score below 0.9.

Read-out in this assay: ABC Transporter (ABCC3), ABCC3 (gene 8714)
Briefly: LTEA_HepaRG_ABCC3: Life Technologies and Expression Analysis (LTEA) Assay for ABC Transporter (ABCC3) using HepaRG (AID 2283462). Conditions: mRNA level, 48 h; actives raise or lower the signal. As to the method:
LTEA_HepaRG is a cell based, multiplexed-readout assay that uses HepaRG, a human liver cell line, with measurements taken at 48 hours after chemical dosing on a 96-well plate.LTEA_HepaRG_ABCC3 is one of 102 assay component(s) measured in the LTEA HepaRG cell culture assay. It is a marker of NR mediated transport.Data from the assay component LTEA_HepaRG_ABCC3 was analyzed into 1 endpoint. This assay endpoint, LTEA_HepaRG_ABCC3, was analyzed with bidirectional fitting relative to DMSO as the negative control and baseline of activity. Using a type of inducible reporter, measures of mRNA induction for gain or loss-of-signal activity can be used to understand regulation of transcription factor activity. To generalize the intended target to other relatable targets, this assay endpoint is annotated to the transporter intended target family, where the subfamily is ABC transporter.
A total of 1060 chemcials from the ToxCast library were tested in eight-point concentration-response experiments. Cell culture and cytotoxicity assays were conducted at Thermo Fisher Scientific's Custom Services facility (Madison, WI). A single lot of human HepaRG cells (Thermo Fisher Scientific, Frederick, MD) was used for the cell culture experiments. 96-well format collagen type I coated plates of human HepaRG cells were prepared using established methods. Briefly, cryopreserved HepaRG cells were thawed, plated at a density of approximately 100,000 cells/well in HepaRG Thaw, Plate, and General Purpose media (HPRG770, Thermo Fisher Scientific), and incubated for 48 hours. 0.5% DMSO was selected as vehicle control to balance the requisite need of DMSO in HepaRG cultures to maintain differentiation (for example, baseline metabolism, proportions of hepatocytes vs. cholangiocytes), while enabling further hepatic receptor pathway activation (for example, PXR and CAR) in response to chemical exposure. 48 hours after plating, the culture medium was replaced with HepaRG Serum-Free Incudtion Media. Cells were exposed to each test chemical in duplicate and maintained in CO2 incubators for another 48 hours. Chemical plates were thawed to room temperature and 200x concentrations of treatment groups were prepared. 8-point conentration-reponse curves were made with the highest exposure at 100 uM, followed by half-log dilutions, all in 0.5% DMSO. Each test plate contained variouse controls, induction positive controls (1mM phenobarbital), cytotoxicity positive controls ([…] aflatoxin B1), vehicle controls (0.5% DMSO), and total lysis controls (0.5% DMSO). Cell morphology images were taken using an Essen IncuCyte FLR automated microscope, with six 96-well plates imaged in about 24 minutes. Images were captured and exported and JPEG files. Spent culture media was transfered to black-well plates for the LDH assay, and remaining media was sorted at -80 C for later use. Cells were treated with RLT buffer and frozen until shipped for gene expression analysis. Total RNA was isolated from the cell suspension in 75 uL of Buffer RLT (Qiagen, Germantown, MD 20874) by Quintiles/Expression Analysis (Durham, NC) using a custom isolation procedure. Total RNA from each plate well was transferred to a preamplification plate. Fluidigm's 96.96 Dynamic ArrayTM (Fluidigm, Amsterdam, the Netherlands) technology was used for gene expression analyses by quantitative reverse transcription polymerase chain reaction (qRT-PCR, performed by Quintiles/Expression Analysis, Durham, NC)89. Standard TaqManTM Assays (Applied Biosystems/ThermoFisher Scientific, Foster City, CA) were used to assess the expression of 93 genes selected based on their selectivity and sensitivity to important hepatic receptors known to be modulated by environmental chemicals; importance in human hepatocyte functionality; and hepatotoxicity. […]
On to `Nc1ccc(Cl)cc1N`, for which the half-maximal activity concentration (AC50) was 35.8 µM (active).

Take `OCCCl`: the call was inactive.

On to `CCCCCCCCCCCCCN1CC(C)OC(C)C1` (stereo not given), for which the molecule was called inactive.

With `CCN(CC)N=O`, the outcome was inactive.

As for `Oc1ccc2ccc3cccc4ccc1c2c34`, the molecule was classed as inactive.

`CCCCC(CC)COC(=O)c1ccc(C(=O)OCC(CC)CCCC)c(C(=O)OCC(CC)CCCC)c1` (stereo not given): the molecule was called inactive.

On to `O=C1CCCO1`, for which the call was inactive.

Take `Brc1ccc(Oc2ccccc2)cc1`: the molecule was classed as inactive.

For `CCOC(=O)[C@]1(c2ccccc2)Oc2ccccc2[C@@H]1N`, the molecule was called inactive.

Turning to `OCCOCCO`, the molecule was called inactive.

As for `CCCSC(=O)N(CCC)CCC`, the result was inactive.

For the molecule `CC(C)COC(=O)c1ccccc1C(=O)OCC(C)C`, the molecule was classed as inactive.

With `COC(=O)Nc1nc2ccccc2[nH]1`, the call was inactive.

`[O-][Cl+]O`: the call was inactive.

As to `CC(C)(C)OOC(C)(C)CCC(C)(C)OOC(C)(C)C`, the outcome was inactive.

With `CN(C)c1ccc(C(=O)c2ccc(N(C)C)cc2)cc1`, the result was inactive.

In the case of `Clc1ccccc1Cl`, the result was inactive.

With `Nc1ccc([N+](=O)[O-])cc1`, the molecule was called inactive.

Regarding `CN(C)C(=O)Nc1ccc(Cl)cc1`, the molecule was called inactive.

As for `Cn1cc(-c2ccccc2)c(=O)c(-c2cccc(C(F)(F)F)c2)c1`, the result was inactive.

`Cc1ccc(N)cc1`: the molecule was called inactive.

Regarding `CCC12COCN1COC2`, the outcome was inactive.

For the molecule `CN(C)[C@@H]1C(=O)C(C(N)=O)=C(O)[C@@]2(O)C(=O)C3=C(O)c4c(O)cccc4[C@@](C)(O)[C@H]3C[C@@H]12`, the molecule was called inactive.

On to `C=CCc1ccc2c(c1)OCO2`, for which the molecule was classed as inactive.

On to `COP(=S)(OC)SCN1C(=O)c2ccccc2C1=O`, for which the molecule was classed as inactive.

With `CC(C)(C)C(O)(CCc1ccc(Cl)cc1)Cn1cncn1` (stereo not given), the molecule was classed as inactive.

As for `ClC1=C(Cl)C2(Cl)C3C(Cl)C=CC3C1(Cl)C2(Cl)Cl` (stereo not given), the call was inactive.

For the molecule `O=C(Oc1ccc(Br)cc1)N1CCN2CCC1CC2`, the result was inactive.

For the molecule `COc1cc(C=O)cc2c1[C@H](COC(N)=O)[C@]1(OC(C)=O)ON2C[C@H]2[C@@H]1N2C(C)=O`, the AC50 is 9.99 µM (active).

For the molecule `Nc1cc(Cl)cc(C(=O)O)c1Cl`, the result was inactive.

For the molecule `N#CC(Br)Br`, the outcome was inactive.

As for `CC(C)(OOC(C)(C)c1ccccc1)c1ccccc1`, the outcome was inactive.

As for `O=C(O)C1C2CCC(O2)C1C(=O)O` (stereo not given), the result was inactive.

`c1ccc2c(c1)-c1cccc3cccc-2c13`: the outcome was inactive.

For the molecule `c1ccc(NNc2ccccc2)cc1`, the result was inactive.

As to `CCCCOC(=O)c1ccccc1C(=O)OCc1ccccc1`, the outcome was inactive.

As to `O=P(OCCCl)(OCCCl)OCCCl`, the molecule was called inactive.

Take `CCC[CH2][Sn]([Cl])([CH2]CCC)[CH2]CCC`: the outcome was inactive.

Turning to `CCNS(=O)(=O)C(F)(F)C(F)(F)C(F)(F)C(F)(F)C(F)(F)C(F)(F)C(F)(F)C(F)(F)F`, the result was inactive.

Regarding `Nc1ccc(Oc2ccc(N)cc2)cc1`, the call was inactive.

As a reminder, the AC50 is the concentration at which the activity in the assay is half-maximal.
